# In PubChem BioAssay (Tox21):
# Records with an inconclusive call do not appear. Active and inactive are the calls of the source. The call rests on the fitted dose curve; in most records, active means well fitted curve in the direction sought with a large enough effect in the signal ratio in the repeat runs (not every such curve was filed as active); inconclusive means weak or mixed curves, or effect the other way; inactive means no such curve, though single readings can be large or run the other way; the % refers to the signal ratio.
# Biological target: Estrogen receptor (Homo sapiens) (UniProt P03372)
# Sequence (P03372 whole entry, looked up): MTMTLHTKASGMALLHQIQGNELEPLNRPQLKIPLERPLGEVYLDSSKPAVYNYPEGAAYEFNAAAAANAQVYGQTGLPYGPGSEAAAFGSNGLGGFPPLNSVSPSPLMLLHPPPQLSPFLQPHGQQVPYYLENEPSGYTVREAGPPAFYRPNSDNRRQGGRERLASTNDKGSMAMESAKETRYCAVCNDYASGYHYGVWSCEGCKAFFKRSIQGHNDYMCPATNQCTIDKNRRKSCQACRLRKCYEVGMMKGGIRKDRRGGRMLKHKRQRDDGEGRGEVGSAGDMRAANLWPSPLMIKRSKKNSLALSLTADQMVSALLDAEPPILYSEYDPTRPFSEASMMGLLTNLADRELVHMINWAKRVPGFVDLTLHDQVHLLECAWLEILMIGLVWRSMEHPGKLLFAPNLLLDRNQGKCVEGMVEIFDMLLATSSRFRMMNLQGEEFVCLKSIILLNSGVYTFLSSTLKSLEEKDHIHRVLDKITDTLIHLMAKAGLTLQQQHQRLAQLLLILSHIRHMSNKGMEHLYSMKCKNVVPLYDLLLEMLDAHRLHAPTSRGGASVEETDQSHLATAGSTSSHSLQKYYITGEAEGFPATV
# Assay: qHTS assay to identify small molecule antagonists of the estrogen receptor alpha (ER-alpha) signaling pathway (AID 743069)
# Settings: HEK293 ER-alpha-UAS-bla, beta-lactamase ratio, antagonist mode; series mostly up to 69.4 µM; activity, negative = inhibition: at the top concentration
# Description: National Center for Advancing Translational Sciences [NCATS]
# NIH Chemical Genomics Center [NCGC]
# U.S. Environmental Protection Agency [EPA]
# National Institutes of Environmental Health Sciences [NIEHS]
# National Toxicology Program [NTP]
# U.S. Food and Drug Administration [FDA]
# Estrogen receptor (ER), a nuclear hormone receptor, plays an important role in development, metabolic homeostasis and reproduction. Two subtypes of ER, ER-alpha and ER-beta have similar expression patterns with some uniqueness in both types. Endocrine disrupting chemicals (EDCs) and their interactions with steroid hormone receptors like ER causes disruption of normal endocrine function. To identify the compounds that inhibit ER signaling, an ER-alpha-UAS-bla GripTiteTM cell line (Invitrogen, Carlsbad, CA, USA) containing a beta-lactamase reporter gene under the control of an Upstream Activator Sequence (UAS) stably integrated into HEK293 cells was used to screen the Tox21 10K compound library.
# Tox21 Assay Protocol Summary:
# ER-alpha-bla cells were cultured in assay medium containing 2% charcoal stripped FBS overnight in the culture flasks before the assay was performed. The cells were dispensed at 5,000 cells/5 uL of assay medium per well into black wall/clear-bottom 1536-well plates using a Multidrop Combi (ThermoFisher Scientific, Waltham, MA) dispenser. After the assay plates were incubated at a 37C and 5% CO2 for 4 hr, 23 nL of compounds dissolved in DMSO, positive controls or DMSO only was transferred to the assay plate by a Pintool station (Kalypsys, San Diego, CA), followed by addition of 1 uL of 17beta-estradiol in assay medium using a Flying Reagent Dispenser (Aurora Discovery, San Diego, CA). The plates were incubated at 37C and 5% CO2 for 18 hr. Then 1 uL of LiveBLAzerTM B/G FRET substrate was added using a Flying Reagent Dispenser, the plates were incubated at room temperature for 2 hours, and fluorescence intensity was measured by an Envision plate reader (PerkinElmer, Shelton, CT).
# On the % scale 0 is the no-effect control and ±100 the full control effect.
SMILES,"activity, negative = inhibition",Potency
CCC(C)(C)C(=O)O,4.8% (inactive),–
COc1ccc(CCN(C)CCCN2CCc3cc(OC)c(OC)cc3CC2=O)cc1OC,9.81% (inactive),–
CC(C)(C)CCCCCCOC(=O)c1ccccc1C(=O)OCCCCCCC(C)(C)C,7.85% (inactive),–
COc1ccc(-c2cc(C(F)F)nn2-c2ccc(S(N)(=O)=O)cc2)cc1F,-4.76% (inactive),–
CC[C@H]1OC(=O)[C@H](C)[C@@H](O[C@H]2C[C@@](C)(OC)[C@@H](O)[C@H](C)O2)[C@H](C)[C@@H](O[C@@H]2O[C@H](C)C[C@H](N(C)C)[C@H]2O)[C@](C)(O)C[C@@H](C)/C(=N\OCOCCOC)[C@H](C)[C@@H](O)[C@]1(C)O,–,inactive
O=C(Oc1ccccc1)c1ccc2ccccc2c1O,13.9% (inactive),–
CC(=O)OCCC(C)CC(C)(C)C (stereo not given),38.2% (inactive),–
COc1cc(NS(=O)(=O)c2ccc(N)cc2)nc(C)n1,5.34% (inactive),–
SCCc1cnccn1,-5.9% (inactive),–
CCCCCCCCCCCC(=O)OCC(O)CO (stereo not given),–,inactive
CC(C)C(=O)OCCOc1ccccc1,-2.23% (inactive),–
Cc1ccc(Nc2c(F)cccc2Cl)c(CC(=O)O)c1,-27.9% (inactive),–
CNc1c2c(nn1C)CCCC2,3.3% (inactive),–
CC(C)c1ccc(C#N)cc1,-9.74% (inactive),–
CNC1CCCN(c2c(F)cc3c(=O)c(C(=O)O)cn(C4CC4)c3c2OC)C1 (stereo not given),-3.24% (inactive),–
O=C(Nc1ccc(C(=O)O)c(O)c1)c1ccccc1,10.1% (inactive),–
CC(=O)c1ccc[nH]1,15.5% (inactive),–
O=NN(CCCl)C(=O)NCCCl,1.31% (inactive),–
CN1CCCN(C(c2ccccc2)c2ccc(Cl)cc2)CC1 (stereo not given),5.31% (inactive),–
CSCC[C@H](NC(=O)[C@H](Cc1c[nH]c2ccccc12)NC(=O)CCNC(=O)OC(C)(C)C)C(=O)N[C@@H](CC(=O)O)C(=O)N[C@@H](Cc1ccccc1)C(N)=O,-3.75% (inactive),–

SMILES,"activity, negative = inhibition",Potency
CCO[Si](C)(CCCOCC1CO1)OCC (stereo not given),13.5% (inactive),–
CC1=C2[C@@H]([C@H](C)CC[C@H]2/C=C(\C)C(=O)O)[C@H](O)C1,-54.7% (inactive),–
CC(C)(C)C(O)/C=C/c1ccc2c(c1)OCO2 (stereo not given),7.68% (inactive),–
Cc1cn([C@H]2C[C@H](F)[C@@H](CO)O2)c(=O)[nH]c1=O,10.7% (inactive),–
C/C(C=O)=C\c1ccccc1,11.4% (inactive),–
O=C(O)CCS,11.2% [at 79.1 µM] (inactive),–
CC1CCCC(=O)C1=O (stereo not given),-11.3% (inactive),–
CCN(Cc1cccc(S(=O)(=O)O)c1)c1ccc(C(=C2C=CC(=[N+](CC)Cc3cccc(S(=O)(=O)O)c3)C=C2)c2ccc(O)cc2S(=O)(=O)[O-])cc1,-3.12% (inactive),–
O=C(C(=O)c1ccco1)c1ccco1,7.29% [at 79.1 µM] (inactive),–
COC(C)(C)OC,-9.1% (inactive),–
CCN(CC)C(=O)/C(C#N)=C/c1cc(O)c(O)c([N+](=O)[O-])c1,30.7% (inactive),–
Cc1cccc2sc(N)nc12,13.9% [at 79.1 µM] (inactive),–
BrC(Br)C(Br)Br,-4.95% (inactive),–
COc1cc(S(=O)(=O)Nc2ccccc2)c(OC)cc1N,-2.42% (inactive),–
Cc1cc([N+](=O)[O-])ccc1N,-19.2% (inactive),–
ClC1=C(Cl)C1(Cl)Cl,-5.62% [at 79.1 µM] (inactive),–
CCC(Cl)CC(Cl)C(Cl)C(Cl)C(Cl)C(C)Cl (stereo not given),21.9% [at 15 µM] (inactive),–
CC(C)C1CCC(C(=O)N[C@H](Cc2ccccc2)C(=O)O)CC1 (stereo not given in full),-4.71% (inactive),–
O=C(O)CO,-20.7% (inactive),–
COC(=O)CC(C(C)=O)C(=O)OC (stereo not given),10.9% (inactive),–
